Screening results as filed in PubChem BioAssay.
B2AR arrestin: recruits beta-arrestin to the human beta2-adrenergic receptor. P07550. beta-arrestin recruitment to beta2AR, cell-based reporter. Potency, µM (highest dose often 46.1 µM), actives largely listed as activators. 0.02% of 330,000 active; further: nearly all actives have a fitted effect of over 65% in size
RORg inh: blocks mouse ROR gamma transcriptional activity. P51450. Drosophila S2 Gal4-RORgamma UAS-luciferase reporter, 20 h. Potency, µM (doses to about 53.6 µM), usual class: inhibitors. 5.4% of 310,000 active. AID 2551; further: nearly all actives have a fitted effect of over 60% in size
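Drosophila Schneider cells stably carrying a metallothionein-driven Gal4 DBD–ROR gamma fusion and a UAS-Photinus luciferase reporter were exposed to compound for 1 hr, then induced with copper sulfate (700 uM final) for 20 hr at ambient temperature before luminescence reading.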
NPSR antagonist: blocks cAMP signaling of the human neuropeptide S receptor; CHO-NPSR cells, cAMP TR-FRET, antagonist mode; Q6W5P4; 1% of 220,000 active; Potency, µM (highest dose often 38.3 µM), most hits filed as inhibitors; further: nearly all actives have a fitted effect of over 50% in size
Target sequence (Q6W5P4 whole entry, looked up): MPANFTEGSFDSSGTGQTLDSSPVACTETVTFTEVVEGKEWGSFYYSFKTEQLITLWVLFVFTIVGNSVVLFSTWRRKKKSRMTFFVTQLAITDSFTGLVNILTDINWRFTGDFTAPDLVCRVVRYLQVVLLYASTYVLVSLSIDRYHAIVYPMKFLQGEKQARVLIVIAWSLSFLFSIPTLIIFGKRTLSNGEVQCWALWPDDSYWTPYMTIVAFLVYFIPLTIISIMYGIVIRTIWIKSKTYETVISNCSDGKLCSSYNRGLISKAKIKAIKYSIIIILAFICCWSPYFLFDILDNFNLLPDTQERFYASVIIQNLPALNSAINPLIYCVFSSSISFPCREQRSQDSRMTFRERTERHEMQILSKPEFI
Gal4-VP16 FLuc: Gal4-VP16 reporter inhibition counter-screen | Drosophila S2 Gal4-VP16 UAS-luciferase, luminescence, 20 h | 3.5% of 310,000 active | Potency, µM (doses to about 53.6 µM), most hits filed as inhibitors | AID 2546;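 further: Gal4-VP16 expression switched on by copper sulfate through the metallothionein promoter; nearly all actives have a fitted effect of over 50% in size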
Large screens that a line does not name were inactive. Hits are enriched below; roughly 5.7% of the tested compounds scored in any of these assays. The call rests on the fitted dose curve; in most records, active means well fitted curve in the direction sought with a large enough effect; inconclusive means small, poorly fitted or top-dose-only effect, or another doubt; inactive means no such curve, though single readings can be large; an effect the other way counts as inactive or inconclusive.

C#CCn1c(=O)c2c(nc(/C=C/c3cccc(OC)c3)n2C)n(CCCO)c1=O	none (no result: B2AR arrestin, NPSR antagonist)
Cc1ccc(O)c(N=Nc2ccc(S(=O)(=O)N3CCCC3)cc2)c1	RORg inh inconclusive
CCn1c(-c2ccccc2)c(C(=O)CCl)c2ccccc21	RORg inh 11µM, Gal4-VP16 FLuc inconclusive
O=C(Nc1nc(-c2cccc3ccccc23)cs1)c1cnccn1	RORg inh 14.1µM, Gal4-VP16 FLuc inconclusive
COc1ccc(-c2c(C)oc3cc(O)cc(O)c3c2=O)cc1OC	RORg inh inconclusive
Cc1cccnc1NC(=O)CNC(=O)c1cccs1	none (no result: RORg inh, NPSR antagonist, Gal4-VP16 FLuc)
CC1=NN(C(=O)c2ccccc2Cl)C(O)(c2ccccc2)C1 (stereo not drawn)	RORg inh 6.31µM, Gal4-VP16 FLuc 7.08µM (no result: NPSR antagonist)
CC(C)(C)C(=O)NC(=S)NNC(=O)c1sc2ccccc2c1Cl	RORg inh 0.631µM, Gal4-VP16 FLuc 0.562µM
O=c1c2cc(F)ccc2[nH]c(=S)n1Cc1ccc(F)cc1	RORg inh 1.4µM, Gal4-VP16 FLuc 3.2µM (no result: NPSR antagonist)
O=[N+]([O-])c1ccc(C2Oc3ccccc3C3CC(c4ccccc4)=NN32)s1 (stereo not drawn)	RORg inh 11µM, NPSR antagonist inconclusive, Gal4-VP16 FLuc inconclusive
CC(=O)c1ccc(N2CCN(C(=O)CCC(=O)Nc3ccc4nc(N5CCN(C)CC5)cc(C)c4c3)CC2)cc1	none (no result: NPSR antagonist)
Cc1sc2ncnc(SCC(=O)NC(=O)c3cccn3C)c2c1C	RORg inh 4.5µM
CO[C@H]1COC(=O)C/C=C\[C@H](C)[C@@H](OC)COC(=O)[C@@H](C)COC(=O)C/C=C\[C@@H]1C	none (no result: B2AR arrestin, NPSR antagonist)
CN1/C(=C/C(=O)c2nc(S(C)(=O)=O)ncc2Cl)C(C)(C)c2ccccc21	RORg inh 3.16µM, NPSR antagonist 5.01µM, Gal4-VP16 FLuc 5.62µM
CC(C)(C)NC[C@H](O)c1cc(O)cc(O)c1	none (no result: B2AR arrestin, NPSR antagonist)
O=C(Nc1nccs1)c1cc(-c2ccccc2)nn1-c1ccccc1	RORg inh inconclusive, Gal4-VP16 FLuc inconclusive
C=CCc1cccc2cc(C(=O)Nc3ccc(CC(=O)O)cc3)c(=O)oc12	RORg inh 4µM, Gal4-VP16 FLuc inconclusive
NNc1nc(-c2ccccc2)c2cc(Br)ccc2n1	RORg inh 2.51µM (no result: NPSR antagonist)
CC(NC(=S)NC(=O)c1ccccc1Br)c1ccccc1 (stereo not drawn)	RORg inh 6.3µM, Gal4-VP16 FLuc 7.1µM (no result: NPSR antagonist)
Nc1ccc(C2=Nc3cccc4cccc(c34)N2)cc1	Gal4-VP16 FLuc inconclusive
COc1ccc(/C=C/C(=O)NC(=S)NCCc2ccc(OC)c(OC)c2)cc1	RORg inh 2.8µM, Gal4-VP16 FLuc inconclusive
O=C(/C=C/c1cccs1)Nc1cccc(NC(=O)/C=C/c2cccs2)n1	RORg inh inconclusive
N[C@H](CSSC[C@@H](N)C(=O)O)C(=O)O	none (no result: B2AR arrestin, NPSR antagonist)
CCC(=O)Nc1cccc2cccnc12	none
CN(C(=O)Nc1ccccc1)C1CCS(=O)(=O)C1 (stereo not drawn)	none
CC(Nc1ccc(Br)cc1)C(=O)N/N=C/c1ccccc1OCc1ccccc1 (stereo not drawn)	NPSR antagonist inconclusive
COCCCNC(=O)CNC(=S)N(Cc1ccccc1F)C1CCCCC1	none
COc1cccc(C(=O)NNC(=S)NC2CCCCC2)c1	RORg inh inconclusive, Gal4-VP16 FLuc inconclusive
O=C(CCC(=O)c1cccs1)NNC(=O)c1ccc(Cl)cc1	none (no result: RORg inh, NPSR antagonist, Gal4-VP16 FLuc)
O=C(NNC(=S)NC1CCCCC1)c1sc2ccccc2c1Cl	RORg inh 2.82µM, Gal4-VP16 FLuc 12.6µM
S=C(NCc1cccs1)Nc1cccc(Cl)c1Cl	RORg inh 10µM, Gal4-VP16 FLuc 8.9µM
Cn1c(=N)n(CC(=O)c2ccccc2)c2ccccc21	RORg inh 8.91µM, Gal4-VP16 FLuc 11.2µM
Cc1cc(C(=O)CCl)c(C)n1CCc1ccc(Cl)cc1	RORg inh 13µM, NPSR antagonist inconclusive, Gal4-VP16 FLuc inconclusive
CCOC(=O)c1c(C)oc2c1c(C=NCc1ccccn1)c(O)c1ccccc12	RORg inh 6.3µM, NPSR antagonist inconclusive, Gal4-VP16 FLuc inconclusive
CCC(Cc1ccccc1)NC(=O)CCc1ccccc1 (stereo not drawn)	none (no result: RORg inh, NPSR antagonist, Gal4-VP16 FLuc)
O=C(c1ccc2c3c(cccc13)CC2)C1CCCN(Cc2cccnc2)C1 (stereo not drawn)	none
COc1cccc(/C=N/NC(=O)CNC(=O)C(c2ccccc2)c2ccccc2)c1O	RORg inh 1.78µM, Gal4-VP16 FLuc inconclusive (no result: NPSR antagonist)
Oc1ccc(NCc2ccccc2OCc2ccccc2)cc1	B2AR arrestin 7.3µM, RORg inh inconclusive, Gal4-VP16 FLuc inconclusive
O=C(CN1CCN(Cc2ccccc2)CC1)N/N=C/c1ccco1	none
COc1ccc(/C=N/NC(=S)NCCc2ccccc2)cc1	RORg inh 3.5µM, Gal4-VP16 FLuc 7.9µM (no result: NPSR antagonist)
Cc1ccc(-c2nc3cccnc3s2)cc1NC(=O)C1c2ccccc2Oc2ccccc21	RORg inh 12.6µM, NPSR antagonist inconclusive, Gal4-VP16 FLuc 11.2µM
N#C/C(=N\O)c1nc2ccccc2[nH]1	none
COc1cc(/C=N/NC(=S)NCC2CCCO2)cc(OC)c1OC (stereo not drawn)	RORg inh 4.5µM, Gal4-VP16 FLuc 16µM
N#Cc1ccc(CN2CC[C@@]3(CCCN(C(=O)c4cnccn4)C3)C2)cc1	none (no result: B2AR arrestin, NPSR antagonist)
CC1=NN(C(=O)Cn2nc([N+](=O)[O-])c(Br)c2C)C(O)(C(F)(F)F)C1 (stereo not drawn)	RORg inh 10µM, Gal4-VP16 FLuc inconclusive
c1ccc(-c2nc(N3CCCCCC3)c3ccccc3n2)nc1	RORg inh 1.1µM, Gal4-VP16 FLuc 2.5µM
CC1CCCN(S(=O)(=O)c2ccc(C(=O)NC(C)c3ccccc3)cc2)C1 (stereo not drawn)	none (no result: RORg inh, NPSR antagonist, Gal4-VP16 FLuc)
O=C(NC(=S)N1CCN(C/C=C/c2ccccc2)CC1)c1ccc(Cl)nc1	RORg inh 0.11µM, NPSR antagonist inconclusive, Gal4-VP16 FLuc 0.32µM
CC(=O)NNc1ncnc2ccccc12	none
COCCCNC(=S)N/N=C/c1ccc(N(C)C)cc1Cl	RORg inh 2.24µM, Gal4-VP16 FLuc 12.6µM
Nc1cc(C(=O)OCC(=O)N2CCC(Cc3ccccc3)CC2)ccc1Cl	none (no result: RORg inh, NPSR antagonist, Gal4-VP16 FLuc)
COc1ccc(CCNC(=O)c2ccccc2)cc1	none (no result: NPSR antagonist)
COc1ccc2no[n+]([O-])c2c1	RORg inh 6.31µM, Gal4-VP16 FLuc 7.08µM
C=CC[C@@H]1C=C[C@@H](O/N=C\[C@@H](OC)[C@H](C)/C=C\CC(=O)OC)[C@@H](CO)O1	none (no result: B2AR arrestin, NPSR antagonist)
Clc1ccccc1/C=N/NC1=Nc2cccc3cccc1c23	RORg inh 0.28µM, Gal4-VP16 FLuc inconclusive
CC[C@]12c3[nH]c4cc(CCC(=O)N(C)C)ccc4c3CCN1C(=O)[C@@H](CC(=O)NCC13CC4CC(CC(C4)C1)C3)C[C@@H]2C(=O)N1CCN(C(=O)c2ccco2)CC1	none (no result: RORg inh, NPSR antagonist, Gal4-VP16 FLuc)
COc1ccc(-c2nnc(SCc3csc(N)n3)n2C)cc1	none
Nc1ccccc1-n1cccc1	none
COc1ccccc1C1=Nn2c(nnc2-c2ccccc2O)SC1	RORg inh inconclusive (no result: B2AR arrestin, NPSR antagonist)
CCOC(=O)OCC1OC(C#CC(C)(C)C)C=CC1OC(=O)OCC (stereo not drawn)	none (no result: B2AR arrestin, NPSR antagonist)
COc1ccc(C(C)=O)cc1CSc1ccc2c(c1)OCCO2	Gal4-VP16 FLuc inconclusive (no result: NPSR antagonist)
O=C(NCCc1ccc([N+](=O)[O-])cc1)c1ccccc1	none
Cc1ccc(CNC(=O)CN(C)C2=NS(=O)(=O)c3ccccc32)cc1	none (no result: RORg inh, NPSR antagonist, Gal4-VP16 FLuc)
Cc1ccc(C)c(-c2nnc(NC(=O)Cc3ccccc3)o2)c1	RORg inh 1µM, Gal4-VP16 FLuc 1.1µM (no result: NPSR antagonist)
COc1ccc(-c2nnc(SCc3ccc(C(=O)O)cc3)n2C)cc1OC	none (no result: NPSR antagonist)
COCCNC(=S)N/N=C(\C)c1ccc(Cl)c(Cl)c1	B2AR arrestin inconclusive, RORg inh 2.8µM, Gal4-VP16 FLuc 4.5µM
CCCCNC(=O)CNC(=S)N(Cc1ccccc1F)C1CCCCC1	RORg inh 12.6µM
Cc1ccc(-c2ccc(C3C4C=CCC(C)C4C(=O)N3Cc3ccccc3)c(F)c2)cc1 (stereo not drawn)	none (no result: B2AR arrestin, NPSR antagonist)
Cc1nc(S/C(=C/c2ccc(-c3cccc(Cl)c3)o2)C(=O)O)n[nH]1	RORg inh 1.26µM, Gal4-VP16 FLuc 3.55µM
